The text below walks through data of PubChem BioAssay (EPA / NIEHS).

Calls of active or inactive are those of the source. How the source made its calls: active means hit-call score of the fitted dose curve at least 0.9, where 1 is the maximum; inactive means score below 0.9.

The nature of assay [1]: APR_HepG2_CellCycleArrest_24hr: Apredica 24-hour HepG2 Assay for Cell Cycle Arrest (AID 2282905).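 Further: cell cycle arrest scored as ratio of 2N to 4N nuclear DNA content.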 To be noted: imaging, actives raise or lower the signal. The procedure, abridged: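 Readout: Hoechst 33342 nuclear DNA content by high-content fluorescent imaging, six images/well, 20x. Human HepG2 liver cells, 24 hr compound exposure, 0.39–200 uM, final DMSO 0.5% v/v. Gain or loss fitted relative to DMSO baseline.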

The nature of assay [2]: APR_HepG2_NuclearSize_24hr: Apredica 24-hour HepG2 Assay for Nuclear Size (AID 2282907). To be noted: high-content imaging, actives raise or lower the signal. A digest of the protocol:
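Read-out: nuclear diameter from Hoechst 33342 (2 ug/mL) imaging of fixed HepG2 cells, 20x, six fields/well. Compounds ran at 0.39–200 uM for 24 hr, 0.5% DMSO final. Gain or loss was fitted bidirectionally relative to the DMSO baseline.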

A short description of assay [3]: APR_HepG2_CellLoss_24hr: Apredica 24-hour HepG2 Assay for Cell Loss (AID 2282908).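 On AC50: fit in both directions so a hit may be cell loss or gain.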 To be noted: high-content imaging. A digest of the protocol:
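Read-out: Hoechst 33342-stained nuclei counted by automated fluorescence imaging after formaldehyde fixation and Triton permeabilization. Ten concentrations, 0.39 to 200 uM, duplicate wells, 0.5% DMSO final. Gain or loss of signal fitted relative to DMSO baseline.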

Assay [4] in a line: APR_HepG2_MicrotubuleCSK_24hr: Apredica 24-hour HepG2 Assay for Microtubule CSK Stabilty (AID 2282909). The note with it: HepG2 microtubule cytoskeleton imaging, actives raise or lower the signal. A digest of the protocol:
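Read-out: alpha-tubulin immunofluorescence intensity by automated high-content imaging of fixed HepG2 cells after 24 h compound treatment. Ten concentrations, 0.39 to 200 uM, in duplicate; DMSO 0.5% v/v. Taxol positive control; DMSO-normalized bidirectional curve fitting.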

Assay [5] in a line: APR_HepG2_MitoticArrest_24hr: Apredica 24-hour HepG2 Assay for Mitotic Arrest (AID 2282910). The note with it: high-content imaging, actives raise or lower the signal. The procedure, abridged:
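Treatment lasted 24 hr in the human HepG2 line at 0.39–200 uM, solvent held at 0.5% DMSO. Fixed cells were stained with Hoechst 33342 and anti-phospho-histone H3, imaged at 20x, and analysed by gain- or loss-of-signal fitting against DMSO.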

A short description of assay [6]: APR_HepG2_MitoMembPot_24hr: Apredica 24-hour HepG2 Assay for Mitochondrial Membrane Potential (AID 2282911). To be noted: imaging, actives raise or lower the signal. The procedure, abridged: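 Cells are dosed for 24 hr across 0.39 to 200 uM with solvent held at 0.5% DMSO. They are then stained with 250 nM MitoTracker Red CMXRos for 30 min, fixed in 3.7% formaldehyde and imaged.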

Assay [7] can be described thus: APR_HepG2_MitoMass_24hr: Apredica 24-hour HepG2 Assay for Mitochondrial Mass (AID 2282912). The note with it: high-content imaging, actives raise or lower the signal. The procedure, abridged:
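HepG2, 24 hr dosing, 10 concentrations 0.39–200 uM in duplicate, DMSO 0.5% final. MitoTracker Red CMXRos 250 nM, 30 min pre-fix; 3.7% formaldehyde fix. Imaging-based fluorescence intensity; gain/loss fit vs DMSO baseline.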

Assay [8] is described as follows: APR_HepG2_p53Act_24hr: Apredica 24-hour HepG2 Assay for p53 Activation (AID 2282913).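 Further: p53 protein immunofluorescence averaged per cell in HepG2 with Hoechst nuclei.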 To be noted: high-content imaging, actives raise or lower the signal. The procedure, abridged: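 Human HepG2 liver cells; 24 hr cpd treatment, 0.39–200 uM, 0.5% DMSO final. Fixed in 3.7% formaldehyde, permeabilized with 0.5% Triton X-100, stained with anti-p53/Cy5 plus Hoechst 33342. Six images per well at 20x; gain or loss vs DMSO.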

The nature of assay [9]: APR_HepG2_CellCycleArrest_72hr: Apredica 72-hour HepG2 Assay for Cell Cycle Arrest (AID 2282914). To be noted: high-content imaging, actives raise or lower the signal. A digest of the protocol: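 Read-out is Hoechst-stained nuclear DNA content measured by automated fluorescence imaging (20x, six images per well), fitted in both directions relative to DMSO. Human HepG2 liver cells received 0.39–200 uM compound for 72 hr at 0.5% v/v DMSO.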

The nature of assay [10]: APR_HepG2_CellLoss_72hr: Apredica 72-hour HepG2 Assay for Cell Loss (AID 2282915). To be noted: high-content imaging. A digest of the protocol:
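HepG2 cells were exposed for 72 hr to compounds at 0.39–200 uM (ten concentrations, duplicate) in 0.5% v/v final DMSO. Nuclei were stained with Hoechst 33342 after 3.7% formaldehyde fixation, imaged at 20x, and counted; fits bidirectional versus DMSO.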

Assay [11] is described as follows: APR_HepG2_P-H2AX_72hr: Apredica 72-hour HepG2 Assay for H2AX Phosphorylation (AID 2282916).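 Further: phospho-histone H2A.x immunostain intensity per cell marking DNA damage.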 To be noted: imaging, actives raise or lower the signal. The procedure, abridged:
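Readout: phospho-H2A.x immunofluorescence (FITC secondary) plus Hoechst nuclear stain, high-content imaging at 20x, six fields/well. HepG2, 72 hr compound exposure, 0.39–200 uM, final DMSO 0.5% v/v. Gain or loss fitted relative to DMSO baseline.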

Assay [12] can be described thus: APR_HepG2_MitoMembPot_72hr: Apredica 72-hour HepG2 Assay for Mitochondrial Membrane Potential (AID 2282917). To be noted: imaging, actives raise or lower the signal. The procedure, abridged:
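HepG2 cells exposed 72 h to compounds at 0.39–200 uM (0.5% v/v DMSO, duplicates); MitoTracker Red CMXRos 250 nM loaded 30 min before 3.7% formaldehyde fixation, imaged by HCS fluorescence. Bidirectional fit versus DMSO.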

The nature of assay [13]: APR_HepG2_MicrotubuleCSK_72hr: Apredica 72-hour HepG2 Assay for Microtubule CSK Stabilty (AID 2282919). The note with it: HepG2 microtubule cytoskeleton, high-content imaging, actives raise or lower the signal. The procedure, abridged: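 Ten-point dosing (0.39–200 uM, 0.5% DMSO) of HepG2 for 72 hr, with taxol as the cytoskeletal positive control. The cells were formaldehyde-fixed and then stained with alpha-tubulin/Cy5 and Hoechst. Imaging at 20x used a −2 um Z offset for tubulin.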

Assay [14] in a line: APR_HepG2_P-H2AX_24hr: Apredica 24-hour HepG2 Assay for H2AX Phosphorylation (AID 2282920). To be noted: high-content imaging, actives raise or lower the signal. A digest of the protocol: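 HepG2, 24 hr, cpd 0.39–200 uM (10 conc, duplicate), DMSO 0.5% v/v final. Fix 3.7% formaldehyde, Triton X-100 permeabilize, anti-phospho-H2A.x 1:200 + Hoechst 2 ug/mL. Imaged, bidirectional fit vs DMSO.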

A short description of assay [15]: APR_HepG2_StressKinase_24hr: Apredica 24-hour HepG2 Assay for Stress Kinase (AID 2282922). To be noted: HepG2 stress kinase (phospho-c-Jun) imaging, actives raise or lower the signal. The procedure, abridged: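 After 24 hr compound treatment (up to 200 uM, final DMSO 0.5% v/v), HepG2 cells are fixed and multiplex-labeled; phospho-c-Jun intensity is captured by high-content fluorescence imaging and analyzed relative to DMSO.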

A short description of assay [16]: APR_HepG2_p53Act_72hr: Apredica 72-hour HepG2 Assay for p53 Activation (AID 2282923).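 Further: average cellular p53 protein immunofluorescence intensity in HepG2 cells.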 To be noted: high-content imaging, actives raise or lower the signal. The procedure, abridged:
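Readout: p53 immunofluorescence quantified by automated high-content imaging at 20x, six fields per well, nuclei located via Hoechst. Dosing ran 72 hr over ten concentrations from 0.39 to 200 uM; bidirectional curve fitting against DMSO baseline.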

A short description of assay [17]: APR_HepG2_MitoMass_72hr: Apredica 72-hour HepG2 Assay for Mitochondrial Mass (AID 2282924).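 Further: MitoTracker Red CMXRos stain intensity per cell imaged as mitochondrial mass.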 The note with it: high-content imaging, actives raise or lower the signal. The procedure, abridged:
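Steps: treat HepG2 72 hr (0.39–200 uM, duplicate wells); load MitoTracker Red CMXRos, 250 nM, 30 min; fix with 3.7% formaldehyde, permeabilise with 0.5% Triton X-100; capture images, nuclei via Hoechst 33342; fit bidirectionally against DMSO.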

Assay [18] in a line: APR_HepG2_NuclearSize_72hr: Apredica 72-hour HepG2 Assay for Nuclear Size (AID 2282925). The note with it: high-content imaging, actives raise or lower the signal. The procedure, abridged:
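Compounds (0.39–200 uM, final DMSO 0.5%) were applied to HepG2 for 72 hr. Cells were then formaldehyde-fixed, permeabilized and labelled with Hoechst 33342. Nuclear diameter was quantified from six images per well.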

Assay [19] is described as follows: APR_HepG2_StressKinase_72hr: Apredica 72-hour HepG2 Assay for Stress Kinase (AID 2282921). To be noted: HepG2 stress kinase (phospho-c-Jun) imaging, actives raise or lower the signal. A digest of the protocol: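 Phospho-c-Jun immunofluorescence measured by high-content imaging at 20x, six fields per well; bidirectional curve fitting against DMSO as baseline. Dosing: 0.39–200 uM, 72 h, 0.5% DMSO final.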

As for `CC(O)CC(C)(C)O` (configuration not stated), the compound was called inactive in assay [1], in assay [2], in assay [3], in assay [4], in assay [5] and in assay [6]. Also, the call in assay [7], in [8], in [9], in [11], in assay [13] and in assay [14] was inactive. The outcome in assay [15], in assay [16], in assay [17] and in [18] was inactive. Moreover, the figures for the AC50 in [10] and in assay [12] were 70.6 µM (active) and 1.62 µM (active), respectively.
Consider `O=C(Nc1ccc(Cl)cc1)Nc1ccc(Cl)c(Cl)c1`, for which the AC50 (in general, the concentration at which the activity in the assay is half-maximal) is 7.09 µM (active) in assay [1]; 4.01 µM (active) in assay [3]; 13.8 µM (active) in assay [6]; 3.93 µM (active) in assay [8]; 16.6 µM (active) in assay [9]; 5.54 µM (active) in assay [10]. The AC50 was 6.38 µM (active) in assay [11]; 56.3 µM (active) in [12]; 6.77 µM (active) in assay [13]; 4.63 µM (active) in assay [14]; 5.61 µM (active) in assay [16]. The outcome in [2], in assay [4], in [5], in assay [7], in assay [15] and in assay [17] was inactive. In addition, the compound was classed as inactive in assay [18].
For `Cc1cc(F)ccc1-c1cc(N2CC[C@@H](O)[C@H]2CO)ncc1N(C)C(=O)C(C)(C)c1cc(C(F)(F)F)cc(C(F)(F)F)c1`, the compound was called inactive in assay [1], in assay [2], in assay [3], in [4], in assay [5] and in assay [6]. In addition, the compound was called inactive in [7], in [9], in assay [12], in assay [13], in assay [15] and in assay [17]. For the same compound, the compound was classed as inactive in assay [18]. Moreover, the half-maximal activity concentration (AC50) in assay [8] is 94 µM (active); in assay [10], 64.7 µM (active); in [11] it was 57.7 µM (active); in assay [14], 53.8 µM (active); in assay [16] it was 65 µM (active).
Consider `O=C(OCCCCCCOC(=O)c1ccccc1)c1ccccc1`, for which the compound was called inactive in assay [1], in assay [2], in [3], in assay [4], in assay [5] and in assay [6]. The result in [7], in [8], in [9], in assay [10], in assay [11] and in assay [12] was inactive. Besides, the call in [13], in [14], in [15], in assay [16], in [17] and in assay [18] was inactive.
Consider `CN(C[C@@H](CC[N+]12CCC(C3CCCCC3)(CC1)CC2)c1ccc(Cl)c(Cl)c1)C(=O)c1cc(C(F)(F)F)cc(C(F)(F)F)c1`, for which the compound was classed as inactive in [1], in assay [2], in assay [9], in assay [19], in assay [15] and in assay [17]. Also, in assay [18], the result was inactive. Further, the AC50 in assay [3] is 13.1 µM (active); in assay [4], 34.3 µM (active); in [5], 33.4 µM (active); in assay [6], 1.27 µM (active); in assay [7], 100 µM (active); in assay [8] it was 18.3 µM (active). For the same compound, the AC50 was 24.9 µM (active) in assay [10]; 31.8 µM (active) in assay [11]; 47.8 µM (active) in assay [12]; 28.4 µM (active) in [13]; 35.1 µM (active) in assay [14]; 26.7 µM (active) in assay [16].
As to `O=C1c2ccccc2C(=O)N1CCc1noc(-c2ccc(CN3CCCCCC3)s2)n1`, the outcome in assay [1], in assay [2], in assay [3], in assay [4], in assay [5] and in assay [6] was inactive. Also, the compound was classed as inactive in [7], in [8], in [9], in [10], in [11] and in assay [12]. In addition, the compound was called inactive in [13], in assay [14], in [15], in assay [16], in assay [17] and in [18].
As to `CCN(Cc1cccnc1)C(=O)c1cccc(Cl)c1[C@]1(C)C(=O)N(Cc2ccc(OC)cc2OC)c2ccc(Cl)cc21`, the compound was called inactive in [1], in assay [2], in assay [3], in assay [4], in assay [5] and in [7]. Besides, the call in assay [8], in assay [9], in assay [12], in [13], in [14] and in assay [15] was inactive. Besides, the call in assay [17] and in [18] was inactive. The AC50 is 50.3 µM (active) in [6], 14.4 µM (active) in assay [10], 20.3 µM (active) in assay [11] and 29.4 µM (active) in assay [16].
